Rows were chosen to be rich in hits. Some 2.1% of all compounds tested hit in one or more screens of this group.
LDHA inh: LDHA (human) enzyme inhibition | activity change, % (values are at about 110 or 230 µM) | 0.15% of 480,000 active | AID 1347041 | P00338 | purified LDHA, NADH/diaphorase-resazurin fluorescence; active compounds read low; in the data active = activity change below about -30%; inconclusive = mostly about -25% to -30%;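 note: plate controls were DMSO wells for no effect and wells without enzyme for full effect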
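Remaining NADH was detected by diaphorase (0.133 mg/mL) converting 37 µM resazurin to fluorescent resorufin, read at 0 and 20 minutes. The preceding 5-minute room-temperature reaction used 2 nM LDHA, 0.2 mM sodium pyruvate and 0.06 mM NADH at pH 7.4.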
D2 antag: antagonizes the human D2 dopamine receptor | 2% of 340,000 active | inhibition, % at 10 µM | AID 485344 | HEK293 TREx D2 cells, calcium flux, dopamine EC80; in the data active = inhibition above about 30%; inactive = below that, where a call was filed; note: 0% is about no effect
Target sequence (P14416 whole entry, looked up): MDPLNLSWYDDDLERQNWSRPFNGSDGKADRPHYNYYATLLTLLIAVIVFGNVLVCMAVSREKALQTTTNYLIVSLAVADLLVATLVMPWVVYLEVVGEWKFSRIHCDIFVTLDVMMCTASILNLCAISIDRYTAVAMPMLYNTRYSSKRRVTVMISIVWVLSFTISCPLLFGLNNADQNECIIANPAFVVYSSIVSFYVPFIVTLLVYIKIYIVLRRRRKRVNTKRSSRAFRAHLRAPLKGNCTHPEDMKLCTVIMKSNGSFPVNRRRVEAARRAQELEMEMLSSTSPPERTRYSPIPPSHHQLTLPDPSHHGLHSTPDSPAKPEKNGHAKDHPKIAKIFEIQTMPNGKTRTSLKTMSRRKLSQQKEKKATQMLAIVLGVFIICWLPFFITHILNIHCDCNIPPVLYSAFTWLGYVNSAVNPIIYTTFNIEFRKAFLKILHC
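Cells plated overnight at 30 C with tetracycline; no-wash calcium dye, 30–90 min RT; 10 s baseline; compound pinned; 180 s read; EC80 dopamine added; another 180 s read.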
D2 ag-1: agonists of human D2 dopamine receptor | AID 485358 | HEK293 T-REx D2 cells, calcium flux agonist mode | activation, % at 2 µM | P14416 | 0.53% of 340,000 active;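 active = activation over 3 SD above normal in the single-dose calcium agonist read, cut at about 30% in these data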; note: 0% is about no effect
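Agonism scored from kinetic calcium signal (1 read/sec, 180 s) following compound pin transfer, after a 10 s baseline. Cells: HEK293 Trex line expressing inducible D2 receptor coupled to calcium, dye-loaded after overnight culture at 30 C.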
D2 PAM-1: positive allosteric modulators of human D2 dopamine receptor; DiscoveRx D2 beta-arrestin cells, luminescence, 90 min; 100% = 57 uM dopamine signal; potentiation, % (test concentration not listed); 0.23% of 360,000 active; AID 624464; in the data active = potentiation above about 50%; inconclusive = mostly about 30% to 49%
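PathHunter D2 cells, attached overnight at 37 deg C, received compound in DMSO plus dopamine at EC20 (50 nM final) for 90 min at 37 deg C. Beta-arrestin recruitment was read as luminescence after 1 h with detection reagent at ambient temperature.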
D2 ag-2: agonists of human D2 dopamine receptor (beta-arrestin); P14416; DiscoveRx PathHunter D2 beta-arrestin, luminescence, 90 min; 100% = 57 uM dopamine signal; activation, % (concentration not given with the values); 0.084% of 360,000 active; AID 624465; in the data active = activation above about 40%; inconclusive = between about 15% and that limit
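DiscoveRx PathHunter D2 beta-arrestin cells (2,100/well) attached overnight, then compound-stimulated 90 min at 37 C in HBSS/10 mM HEPES/0.1% Tween-20 buffer; beta-galactosidase complementation read by luminescence after 1 h at ambient temperature. Dopamine 57 uM final (EC100) as control.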
D2 PAM-2: positive allosteric modulators of human D2 dopamine receptor. potentiation, % at 10 µM. 0.34% of 340,000 active. HEK293 T-REx D2, calcium flux, EC20 dopamine potentiation;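 active = potentiation over 3 SD above the plate norm, cut at about 30% in these data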; note: 0% is about no effect
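Tetracycline-induced Hek293 Trex D2 cells, force-coupled to calcium, loaded with no-wash calcium dye. Compound added with 180 s kinetic read for agonism, then EC20 dopamine and a further 180 s read for potentiation.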
* = called active by the depositor; ? = inconclusive; · = no result shown; ! = not confirmed by another sample.

SMILES | LDHA inh | D2 antag | D2 ag-1 | D2 PAM-1 | D2 ag-2 | D2 PAM-2
O=C(Nc1cccc(S(=O)(=O)N2CCCCC2)c1)c1ccc(N2CCCC2=O)cc1 | -6 | 1 | 0 | -8 | -2 | 51*
COC(=O)Nc1sc(C(=O)N(C)C)c(C)c1C(=O)OC | -6 | -9 | -1 | 2 | 0 | -1
OCCC1CN(Cc2cccc3nonc23)CCN1C1CCCCC1 (stereo not given) | -5 | 38* | -1 | -16 | -6 | -13
COc1cccc(NC(=O)Cn2c(=O)n(C)c(=O)c3sc4c(c32)COC(C)(C)C4)c1 | -10 | 43* | 0 | -5 | -1 | -11
CC1C(=O)N2CCCc3cc(S(=O)(=O)NCCc4ccccc4)cc1c32 (stereo not given) | -2 | 0 | 0 | -3 | -4 | 43*
O=C1CCCC2=C1C(c1ccc(F)cc1F)Nc1nonc1N2 (stereo not given) | -33* | · | · | · | · | ·
Cc1ccc(NC(=O)CS(=O)CC(=O)N(CC(=O)NC2CCCC2)c2ccc3c(c2)OCCO3)cc1 (stereo not given) | -13 | -1 | 0 | -11 | -4 | -3
CC(C(=O)Nc1cc(Cl)cc(Cl)c1)N1CCCC1 (stereo not given) | -9 | 89* | 2 | -12 | -1 | -30
COc1ccc(/C=N/OCc2ccc(Cl)cc2Cl)c(OC)c1 | -6 | · | · | · | · | ·
CCc1ccccc1NC(=O)NC1CCCCC1 | -9 | · | · | -28 | -2 | ·
Cc1cc(NC(=O)CCC(=O)N(Cc2ccccc2)C2(C(=O)NC3CCCCC3)CCCC2)no1 | -5 | 44* | 1 | -3 | 10 | 2
CN(C)CCCCOc1ccccc1F | -23 | -1 | 0 | -13 | -2 | -6
COc1cc(Nc2nc3ccccc3nc2C(=O)OC(C)C)cc(OC)c1 | 18 | · | · | · | · | ·
CC(=O)c1ccc(S(=O)(=O)N2CCN(C(=O)c3ccc(-n4nc(C)c(Cl)c4C)cc3)CC2)cc1 | -5 | 31* | 22 | -6 | 3 | -1
O=C(Cn1nnc(-c2ccccc2)n1)N1CCC(c2nc3ccccc3s2)CC1 | 7 | · | · | · | · | ·
COC(=O)/C(=C/c1ccccc1)NC(=O)c1ccco1 | -10 | 39* | 0 | -2 | -1 | 2
O=C(Oc1cccc(C(=S)N2CCOCC2)c1)c1cccc([N+](=O)[O-])c1 | 2 | 9 | 0 | 1 | 0 | 13
O=C(NC1CCCC1)c1ccc2nc(-c3ccco3)c(-c3ccco3)nc2c1 | 8 | 33* | -1 | 26 | 7 | -7
Cn1cccc1CNC(=O)Nc1ccc(Cl)cc1 | -3 | 31* | 0 | -25 | -3 | 5
CCCCNS(=O)(=O)c1ccc(NC(=O)Cc2ccc(OC)cc2)cc1 | -3 | -4 | 0 | -5 | 2 | -7
Cc1cccc(NC(=S)N2CCN(Cc3ccc4c(c3)OCO4)CC2)c1C | -3 | · | · | -17 | -5 | 5
CCN1C(=O)C(CC(=O)Nc2ccc(Cl)cc2)N(NC(=O)c2ccncc2)C1=S (stereo not given) | -4 | 31* | 0 | -13 | -7 | -9
CN1CCN(C(=O)C2CCCN(S(=O)(=O)c3ccc(Cl)cc3)C2)CC1 (stereo not given) | -33* | 6 | -1 | -7 | 0 | 2
COc1ccc(C(C)=O)cc1COC(=O)Cc1n[nH]c(=O)c2ccccc12 | -3 | 33* | 0 | -3 | -3 | 5
Cc1ccc(NC(=O)Cc2ncc(C(F)(F)F)cc2Cl)cc1Cl | -9 | 44* | 0 | -17 | -1 | -7
SMILES | LDHA inh | D2 antag | D2 ag-1 | D2 PAM-1 | D2 ag-2 | D2 PAM-2
Cc1ccc(OCc2ccc(-c3nc(C#N)c(N4CCC(C(N)=O)CC4)o3)o2)cc1 | -1 | · | · | · | · | ·
CN(c1ccccc1)S(=O)(=O)c1cccc(C(=O)NCc2ccccc2CN2CCCC2)c1 | -2 | 39* | 0 | -33 | -2 | -31
COC(=O)Cn1c(SCc2ccccc2)nc2ccccc21 | 1 | -1 | -1 | -4 | -1 | 31*
CN1CC[n+]2cnc3ccccc3c21 | -33* | -22 | -2 | 2 | -1 | 19
COc1ccc(NC(=O)c2c(-c3ccc(OC)cc3)oc3ccc(OC)cc23)cc1 | 0 | · | · | · | · | ·
CN(C)CCCN1C(=O)c2cccc3c(Br)ccc(c23)C1=O | 3 | 6 | 4 | -1 | 0 | -1
CN(C)CCCN(Cc1ccc(Cl)cc1Cl)Cc1ccc(Cl)cc1Cl | 0 | · | · | · | · | ·
COc1ccc(Cl)cc1NC(=O)CN(C)C(=O)c1cc2c(F)cccc2s1 | 1 | 31* | 1 | -8 | 6 | -12
C/C(=C\c1ccccc1)CN1CCN(c2ccccc2)CC1 | -16 | -6 | 0 | 1 | ? | -6
CCc1ccc(CN(C(=O)COc2c(C)cccc2C)C2CCS(=O)(=O)C2)cc1 (stereo not given) | -6 | -3 | 0 | -9 | 0 | 2
CSCC(C)N1CCC(CCC(=O)NC2CC2)CC1 (stereo not given) | 2 | -23 | 0 | -4 | -4 | 101*
N#C/C(=C\c1ccc(N2CCOCC2)o1)C(=O)NCCc1ccccc1 | 2 | 46* | 21 | -7 | 6 | 3
CN1C2CCC1CC(OC(c1ccccc1)c1ccccc1)C2 (stereo not given) | 0 | 36* | 0 | -24 | -3 | -24
COc1ccc(CC(=O)Nc2sc3c(c2C(N)=O)CCCC3)cc1 | -3 | -7 | -1 | 1 | 4 | -4
Cc1noc(C)c1S(=O)(=O)N1CCC(C(=O)Nc2ccccn2)CC1 | 1 | 3 | 0 | 15 | -2 | 34*
Clc1ccccc1OCCN1CCC(Cc2ccccc2)CC1 | -11 | 63* | 0 | -14 | 1 | -20
CCc1ccc(NC(=O)CSc2nc3cc([N+](=O)[O-])ccc3o2)cc1 | -4 | · | · | · | · | ·
CC(=O)Nc1ccc(OC(=O)c2ccc(Cl)cc2)cc1 | 1 | 33* | 0 | -14 | 1 | -2
COCCN(CCOC)C(=O)c1ccc(Cl)cc1F | -14 | · | · | · | · | ·
N#Cc1cccnc1N1CCN(C(C(=O)O)c2c[nH]c3cc(Cl)ccc23)CC1 (stereo not given) | -8 | · | · | · | · | ·
Cc1ccc(NC2=C(NCCO)C(=O)c3ccccc3C2=O)cc1 | 29 | -4 | 0 | 60* | 8 | 10
COCCOc1ccc(C(=O)/C=C/c2ccc(C(=O)OC)o2)cc1 | 8 | · | · | · | · | ·
CCCCOc1ccc(C(=O)C(CCC(CNC(C)(C)C)C(=O)c2ccc(OCCCC)cc2)CNC(C)(C)C)cc1 (stereo not given) | -1 | · | · | · | · | ·
Cc1ccc(Cn2c(SCCO)nc3c2c(=O)[nH]c(=O)n3C)cc1 | -4 | · | · | · | · | ·
CCOC(=O)N1CCN(C(=O)CN2C(=O)COc3ccc(C)cc32)CC1 | -16 | 37* | -1 | -7 | 1 | -6
O=C(CN1CCN(c2ccccn2)CC1)Nc1ccccc1C(=O)Nc1ccccc1 | -2 | -6 | 1 | 12 | 2 | 9
CC(C)=CC(=O)CC1(C#N)C(N)=C(C=O)CC1(C#N)C#N (stereo not given) | 6 | · | · | · | · | ·

Compound activity deposited in PubChem by National Center for Advancing Translational Sciences (NCATS).
